# Results published in the supplement of paper PMC6555819.
# Legend:
# Assay in all cases: PBM binding z-score (relative to random genomic background probes); higher = stronger binding; sequences stand for … in GC…GCGATTGACAGCGTAGAATGAAGG
# [1] = test system: RARg:RXRa (NR concentration 270 nM, RXRa partner concentration 90 nM)
# Procedure, shortened: (§1)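 Binding z-scores take random background probes as their reference. They come from custom Agilent 4×180K protein-binding microarrays incubated 1 h with ligand-free nuclear receptor dimers, with antibodies against each partner (one per run) detecting binding. Scanned fluorescence was regression-normalized.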
# [2] = test system: RARg homodimer (NR concentration 270 nM)
# Procedure, shortened: as §1
# [3] = test system: RXRa DBDmut IVT, anti-RXR (DBD mutation: RXRa K156A/R161A, NR concentration 90 nM)
# Procedure, shortened: as §1
# [4] = test system: RXRa homodimer (NR concentration 180 nM)
# Procedure, shortened: as §1
# [5] = test system: THRa:RXRa (NR concentration 90 nM, RXRa partner concentration 90 nM)
# Procedure, shortened: as §1
# [6] = test system: THRa homodimer (NR concentration 90 nM)
# Procedure, shortened: as §1
# [7] = test system: VDR homodimer (NR concentration 270 nM)
# Procedure, shortened: as §1
Sequence,PBM binding z-score [1],PBM binding z-score [2],PBM binding z-score [3],PBM binding z-score [4],PBM binding z-score [5],PBM binding z-score [6],PBM binding z-score [7]
TAGCCTAGTTCATTCAGGGGCCAGTATAGAAAGC,3.6,1.34,2.96,0.328,1.68,-0.0964,2.71
CGAACTAGGTCAAGGACAGTAAATCTCCGCACGC,4.01,4.54,1.47,2.55,3.16,2.01,0.575
GCTAGTTGGTCAGTAAAATGTCACACACCGGTCG,0.584,0.697,0.121,0.272,-0.216,-0.123,0.162
TAGCCTAGGTCATTCAGGGGCCAGCATAGAAAGC,6.31,4.44,1.98,2.92,3.55,0.61,1.44
AGAATGAGGTCACCAAAGATCAGGGAAACGCTTG,6.82,7.16,4.12,7.51,4.63,3.75,3.69
ACTCGGATGACAAAGGTCAGAGCTACGCCAGTGA,4.9,4.66,0.624,4.83,2.54,0.0278,1.1
TAGCCTAGGTCATGGGCCAGTGTACCACGCGAAC,4.41,4.65,0.252,3.76,3.13,1.23,0.706
AGAATGGGGTTATACGTAGATCAGGGAAGAAAGT,2.66,0.984,2.16,4.17,2.8,1.53,1.86
TAGCCTAGGTCATGCGGCCCAGTATAGTGTCGGC,3.79,4.07,0.176,2.87,2.89,0.868,0.276
AATACAGGGTCACGAGGCCAGAGTAGGTACGAAT,6.44,5.99,2.95,7.67,4.06,2.21,3.31
AGAATGAGGTTAAGTTCAGGGAAACAGAATACAT,3.41,2.98,2.38,3.6,3.34,1.48,3.44
CGAACTAGGTCAAAGGACATTGAAAGGCGACGTA,4.1,4.34,1.63,3.33,2.82,0.495,0.442
TAGCCTAGGTCATTCAGGGGCCACTATAGAAAGC,6.46,4.76,1.94,3.21,3.89,1.05,1.92
ATCGAAAGGTCGAAGGTGAGCATACCCACCCGAA,4.35,3.86,0.654,5.22,2.36,0.23,0.602
CGAACTAGGTCATTGACAGGACAGTGGATAGTAA,4.35,4.34,2.35,2.59,2.76,0.809,1.22
TTACCAAGGTGAAAGGTCGTTGCTGCACGCCTTG,4.15,1.94,0.854,5.85,3.37,0.758,1.74
CCTACTCGGCCAAAAAGGTCATTGATGCCGATAA,4.7,4.45,1.13,4.82,3.33,1.22,2.91
TCTAGTTGGTCTAAGGTCACACACTCGAAATGCG,4.63,4.37,2.21,4.71,4.63,5.66,2.99
ATATGTAGTTTATCGGGTCATTCAGTTTGCGCAT,2.41,1.85,2.32,2.61,3.42,3.09,4.13
CAAACTAGGTCACCGAAAGGTCAAAGTCCGCATG,8.9,8.27,2.98,7.88,4.72,2.96,4.24

Sequence,PBM binding z-score [1],PBM binding z-score [2],PBM binding z-score [3],PBM binding z-score [4],PBM binding z-score [5],PBM binding z-score [6],PBM binding z-score [7]
ATTTGTAGGTTACATCCGGGTCATTCAGGCTATG,4.18,2.41,1.3,3.47,3.85,3.39,4.18
ATCGAAAGGTCGAAGGTGCGTATACCCACCCGAA,3.93,3.91,1.37,4.23,1.66,-0.362,0.858
ACTTAAGGGTCAACGAGGTTATAGCACGCGTATA,6.9,6.85,3.8,7.56,4.4,1.07,5.42
TATTCAGGGTCAAAGGCCAGAGTACGAATGTCGA,6.24,5.27,3.3,7.75,3.83,1.25,3.62
TCTAGTTGGTCACGGAGGTCCCACACGACGGGTA,1.02,1.61,0.484,0.931,0.42,0.108,-0.235
ATATGTAGGATAGCTGGGGTCATTCAGACTAGGC,3.3,2.31,1.61,4.92,4.2,3.17,5.01
TCTAGTTGGTCACGGAGGGCACACACGACGGGTA,2.15,2.4,0.575,1.35,1.03,0.258,0.915
CAAACTAGGTCAAGGTCTAAGTCGGTTTGTGCCA,3.81,4.71,1.44,2.49,3.15,1.57,1.14
TCGAGTAGGTCACGGGGGCATTCAGGGATGAAGA,6.77,6.69,2.23,6.31,4.48,1.6,3.74
CGTCCGAGGTCATAGGAGGTCAGTGAAGACAGAT,7.12,7.76,4.48,7.49,5.37,3.58,5.17
CGTCCAAGGTCAGCGGGTCAGTGAAAGCGACGTG,6.32,6.61,2.67,4.98,3.74,2.34,1.76
GATACAGGGTCAGCTACAGGCCAGAGTATGGAAA,5.37,4.29,1.25,4.23,2.83,0.162,0.801
CGAACTAGGTCGTCCAGGACAGTGAATACATTGA,0.869,1.08,1.02,0.72,2.27,0.874,0.591
CGTCCAAGGTCAAGGTCAATGAAAGAGACTCGAA,7,7.87,3.91,6.52,4.35,3.41,3.28
CCTAGTGGGCCAAGGTCATTGATCAGTCAAAGCA,3.74,3.3,1.05,3.2,3.45,2.05,2.91
TCTGCTAGGTCATCGATGGTCAGCTAATCTGCTA,3.79,4.88,1.53,2.73,3.33,0.553,-0.0904
GCTGCTAGGTCAACTGATGGCCAGCTAAAGCTCG,4.59,5.33,1.01,2.75,2.89,0.674,-0.329
CGAACTAGGTCATTGACAGGACAATGAATAGTAA,4.78,4.69,2.44,2.79,2.91,0.699,1.62
CCTAGTTGGTCAAGGTCACATACGCTATAGGTAC,4.18,4.37,2.21,3.89,3.96,3.88,3.56
AGAATGGGGTTACCAAAGATCAGGGAAACGCTTG,2.9,1.43,1.25,4.79,3.07,0.513,0.217

Sequence,PBM binding z-score [1],PBM binding z-score [2],PBM binding z-score [3],PBM binding z-score [4],PBM binding z-score [5],PBM binding z-score [6],PBM binding z-score [7]
CCTACGGGGCCACGAAAGGTCATTGATTCAGTGA,5.49,5.3,0.662,5.74,4.64,0.878,2.64
GCTAGTTGGTCAGTAAAAGGTGACACACCGGTCG,1.58,1.17,-0.429,0.87,0.938,-0.422,-0.475
CGAACGAGGTCAAAGGACAGTGAAAGGCGACGTA,6.46,6.17,4.61,6.91,3.88,1.79,3.52
TAGCCTAGGTCATGCGGGCCAATATAGTGTCGGC,3.98,4.36,0.554,3.1,3.14,0.979,0.902
CGAACTAGGTCAAGGCCAGTGAATCTCCGCACGC,3.79,4.63,1.47,2.73,3.12,0.958,0.111
CCTACTGGGCCAAAAAGTTCATTGATGCCGATAA,1.48,1.8,1.51,0.748,0.849,-0.23,4.38
CCTAGTTGGTCAAGGTCACACCCGCTATAGGTAC,4.26,4.56,1.78,4.2,3.94,4.24,3.57
ATCGAAAGGTCCACGAGGTGAGTATACACCGTTT,1.13,1.3,0.571,0.952,1.96,0.835,0.691
CAAACTAGGTCACAAAAGGTCAAAGTCGAATGAC,7.42,8.02,2.52,7.78,4.76,2.22,3.98
ATATGTAGGTTAGCTGAGGTCATTCAGACTAGGC,3.95,3.72,1.9,4.53,5.33,4.38,5.55
GCTGCTAGGTCAACTGATGGTCACCTAAAGCTCG,5.53,5.1,1.29,3.52,3.38,1.69,0.0494
CCTTACGGGTCACTGACAGGTTATAGCGTTTGGA,5.75,4.55,1.73,5.06,2.76,0.417,1.2
CCTTACGGGTCACGTGGTTATAGCACGACGAGCG,5.5,5.1,1.32,6.08,3.04,0.0729,0.82
CGAACAAGGTCATCCAGGACAGTGAATACATTGA,6.28,6.49,4.2,6.46,4.53,3.3,4.92
CGAACTAGGTCATCCAGGACCGTGAATACATTGA,3.95,4.72,2.15,2.82,3.12,0.969,0.996
ATATGTAGGTTAAGCGTCATTCAGGTTGGTTCGC,0.863,0.763,0.559,1.15,0.543,0.263,0.378
AGCGAAAGGTCGAGGTGAGTATAGAGAAAGGGAA,4.32,4.24,0.946,4.46,2.89,0.747,0.467
TCTTGTAGATCGATAGAGGTTAAGAAAGTGCGCT,0.525,0.389,0.591,1.1,1.48,-0.46,0.0902
AGTCAAAGTTGAGGACGAGGTAACGTAAAGCACG,1.38,1.24,-0.405,0.856,3.3,1.96,0.344
CCAACTGGGCCAAAAAGGTCATTGATGCCGATAA,4.71,4.35,0.992,5.08,3.11,0.427,2.62
